Test results as given in PubChem BioAssay (NCATS).
Inconclusive results are not listed. Unmarked numbers belong to inactive results. Active and inactive are the calls of the source. The call rests on the fitted dose curve; in most records, active means well fitted cell-killing curve with a large enough effect; inconclusive means small, poorly fitted or top-dose-only effect, or effect the other way; inactive means no such curve, though single readings can be large or run the other way.

Assay: Quantitative High-Throughput drug screen in 47 multiple myeloma cell lines against the NCATS MIPE library collection: JIM1_ECACC cell viability assay (AID 1918964)
Settings: JIM1 myeloma viability, CellTiter-Glo ATP luminescence, 48 h; series mostly up to 45.8 µM; viability (% of DMSO): at the top concentration
From the text: PI: Beverly A. Mock Ph.D.
Laboratory of Cancer Biology and Genetics,
Center for Cancer Research, National Cancer Institute,
National Institute of Health, Bethesda, Maryland
Drug resistance and disease progression are common in multiple myeloma (MM) patients, underscoring the need for new therapeutic combinations. […] We hypothesized that effective combinations would reduce MYC expression and enhance p16 activity. […] These preclinical data identify potentially useful drug combinations for evaluation in drug-resistant MM and reveal potential mechanisms of combined drug sensitivity.
Described herein is the primary MIPE qHTS used to cherrypick compounds. Validated compounds were then further tested for potential synergistic activiy.
[1] Peat TJ, Gaikwad SM, Dubois W, Gyabaah-Kessie N, Zhang S, Gorjifard S, Phyo Z, Andres M, Hughitt VK, Simpson RM, Miller MA, Girvin AT, Taylor A, Williams D, D'Antonio N, Zhang Y, Rajagopalan A, Flietner E, Wilson K, Zhang X, Shinn P, Klumpp-Thomas C, McKnight C, Itkin Z, Chen L, Kazandijian D, Zhang J, Michalowski AM, Simmons JK, Keats J, Thomas CJ, Mock BA. Drug combinations identified by high-throughput screening promote cell cycle transition and upregulate Smad pathways in myeloma. Cancer Lett. 2023 Aug 1;568:216284. doi: 10.1016/j.canlet.2023.216284. Epub 2023 Jun 24. PMID: 37356470; PMCID: PMC10408729.
SEQUENCE No. (e.g., 1, 2, 3, etc.); […] (e.g., Cells, Incubation, Reagent, etc.); VALUE and DESCRIPTION.
1; Cells; 5 uL; white, solid bottom 1536-well Greiner assay plate.
2; Compounds; 23 nL; Kalypsis pin tool (Wako USA) equipped with a 1536-well pin head to transfer to the assay plates.
3; Incubation; 48 hours; 37C incubation.
4; Reagent;5uL; CellTiter Glo (Promega).
5; Detector; 425V; Luminescence; Viewlux PerkinElmer.
NOTES (numbers refer to Sequence numbers above)
1. The cell-based screening methods employed in this study were like those previously published. Briefly, the corresponding myeloma cell lines were screened in 1,536-well plates with 500 cells, 5-uL per well for inhibition of cell viability (assessed by measuring ATP levels with CellTiterGlo).
2. NCATS MIPE 4.0 library of approved and investigational drugs were added using the Kalypsis pin tool. Wells treated with DMSO only for 100% viability and media only wells for 0% viability were used as controls.
3. The assay plates were covered and incubated for 48 hours in a 37C, 5% CO2 incubator with controlled humidity.
4. After 48 hours, CellTilter-GloTM luminescent substrate mix (Promega) reagent was added to the assay plate and plates we incubated for 5 min at room temperature.
5. Signal was measured as median relative luminescence units on a ViewLux (PerkinElmer) multiplate reader.
[1] Heske CM, Davis MI, Baumgart JT, Wilson K, Gormally MV, Chen L, Zhang X, Ceribelli M, Duveau DY, Guha R, Ferrer M, Arnaldez FI, Ji J, Tran HL, Zhang Y, Mendoza A, Helman LJ, Thomas CJ. Matrix Screen Identifies Synergistic Combination of PARP Inhibitors and Nicotinamide Phosphoribosyltransferase (NAMPT) Inhibitors in Ewing Sarcoma. Clin Cancer Res. 2017 Dec 1;23(23):7301-7311. doi: 10.1158/1078-0432.CCR-17-1121. Epub 2017 Sep 12. PMID: 28899971; PMCID: PMC6636827.
Potency means the concentration at half of the fitted maximal effect.

SMILES	Potency	viability (% of DMSO) [%]
N=c1c2c(-c3ccccc3)c(-c3ccccc3)n(Cc3ccccc3)c2ncn1C1CCC(O)CC1 (stereo not given)	833 nM (active)	
CC[C@@H]1[C@@H](C)O[C@@](O)([C@@H](C)[C@H](O)[C@H](C)[C@H]2OC(=O)C=CC=C[C@@H](C)[C@@H]([C@@H](C)[C@@H](O)[C@H](C)[C@@]3(O)C[C@H](O[C@H]4C[C@H](O)[C@H](O)[C@H](C)O4)[C@H](CC)[C@@H](C)O3)OC(=O)C=CC=C[C@@H]2C)C[C@H]1O[C@H]1C[C@H](O)[C@H](O)[C@H](C)O1	264 nM (active)	
CCOC(=O)c1cncn1[C@H](C)c1ccccc1		126
CCN1CCN(C(=O)Cc2ccc(Nc3ncc(F)c(Nc4ccc(C(=O)Nc5ccccc5Cl)cc4)n3)cc2)CC1	2090 nM (active)	
O=C(Nc1ccncc1)C(=O)c1cn(Cc2ccc(Cl)cc2)c2ccccc12	16.6 nM (active)	
COC[C@H]1OC(=O)c2coc3c2[C@@]1(C)C1=C(C3=O)[C@@H]2CC[C@H](O)[C@@]2(C)C[C@@H]1OC(C)=O	1480 nM (active)	
O=C1CCC[C@@H]2[C@H]3CCCN4CCC[C@@H](CN12)[C@@H]34		64.2
NC1=NC(=O)N2CC12 (stereo not given)	13200 nM (active)	
CC(C)(C)[C@]1(O)C[C@@H]2OC(=O)C[C@@]23C(=O)O[C@@H]2OC(=O)[C@H](O)C213 (stereo not given in full)	33.2 nM (active)	
COc1ccc(N(C(=O)Oc2c(C)cccc2C)c2ccnc(Nc3ccc(N4CCN(C)CC4)cc3)n2)c(OC)c1	2640 nM (active)	
CCc1c(C(=O)C(N)=O)c2c(OCC(=O)O)cccc2n1Cc1ccccc1		130
O=c1[nH]c2ccc(Cl)cc2c(N[C@@H]2CN3CCC2CC3)c1-c1nc2ccccc2[nH]1	41.8 nM (active)	
COC1=CC(C)=C[C@@H](C)[C@@H](O)[C@@H](C)CC(C)=CC=C[C@H](OC)[C@H]([C@@H](C)[C@@H](O)[C@H](C)[C@@]2(O)C[C@@H](O)[C@H](C)[C@@H](C(C)C)O2)OC1=O	1 nM (active)	
CC(N[C@H]1C[C@H]1c1ccccc1)c1ccc2c(c1)OCCO2 (stereo not given in full)		79.8
O=S(=O)(CC1CS1)c1ccc(Oc2ccccc2)cc1 (stereo not given)		145
CC[C@H]1C=CC=CC[C@@H](C)[C@H](O)[C@@](C)(O)C(=O)[C@@H](C)[C@H](O)[C@@H](C)C(=O)[C@@H](C)[C@H](O)[C@@H](C)C=CC(=O)O[C@@H]2[C@@H](C)[C@H](CC1)O[C@]1(CC[C@H](C)[C@H](C[C@@H](C)O)O1)[C@H]2C	1 nM (active)	
COc1ccc2c(c1)[C@]13CCCCC1C(C2)N(C)CC3 (stereo not given in full)		94.4
CC(=Cc1csc(C)n1)[C@@H]1C[C@H]2O[C@@H]2CCC[C@H](C)[C@@H](O)[C@@H](C)C(=O)C(C)(C)[C@@H](O)CC(=O)O1	1 nM (active)	
CCNC(=O)C[C@@H]1N=C(c2ccc(Cl)cc2)c2cc(OC)ccc2-n2c(C)nnc21	1660 nM (active)	
CC[C@@]1(O)C(=O)OCc2c1cc1n(c2=O)Cc2cc3ccccc3nc2-1	132 nM (active)	

SMILES	Potency	viability (% of DMSO) [%]
Clc1ccccc1C(c1ccccc1)(c1ccccc1)n1cccn1		125
O=C(O)CNC(=O)c1c(O)c2ccccc2n(Cc2ccccc2)c1=O		113
CC1=C(O)C(=O)C=C2C1=CC=C1[C@@]2(C)CC[C@@]2(C)[C@@H]3C[C@](C)(C(=O)O)CC[C@]3(C)CC[C@]12C	743 nM (active)	
COC(=O)[C@@H](N)CCCN=C(N)N[N+](=O)[O-]		94.2
CC(=CCCC1=CCC(C2=CC(=O)OC2O)OC1O)CCC1=C(C)CCCC1(C)C (stereo not given)		88.8
C[C@]12Cc3cn[nH]c3C[C@@H]1CC[C@@H]1[C@H]2CC[C@@]2(C)[C@H]1CC[C@]2(C)O		61.3
COc1cc([C@@H]2c3cc4c(cc3[C@@H](O)C3COC(=O)C32)OCO4)cc(OC)c1O (stereo not given in full)	4.2 nM (active)	
Cc1c(C(=O)Nc2cccc(C(F)(F)F)c2)cc(-c2ccccc2)n1CCCN1CCOCC1	6620 nM (active)	
COc1ccc2c(c1)CN(C)CC2c1ccc(Cl)c(Cl)c1 (stereo not given)	7430 nM (active)	
C[C@]12CC[C@H]3[C@@H](CCC4=CC(=O)CC[C@@]43C)[C@H]1CC[C@H]2O		119
CCNC(=O)CC1N=C(c2ccc(Cl)cc2)c2cc(OC)ccc2-n2c(C)nnc21 (stereo not given)	16600 nM (active)	
C[C@]12CC[C@H](O)CC1=CC[C@H]1[C@H]3CCC(=O)[C@@]3(C)CC[C@@H]12	418 nM (active)	
C[C@@H]1CC[C@@]2(OC1)O[C@H]1C[C@H]3[C@@H]4CC=C5C[C@@H](O[C@@H]6O[C@H](CO)[C@@H](O[C@@H]7O[C@@H](C)[C@H](O)[C@@H](O)[C@@H]7O)[C@H](O)[C@@H]6O[C@@H]6O[C@@H](C)[C@H](O)[C@@H](O)[C@@H]6O)CC[C@]5(C)[C@@H]4CC[C@]3(C)[C@@H]1[C@H]2C	2350 nM (active)	
CN(C)NC(=O)CCC(=O)O		96
C[C@]12COC(=O)C[C@@H]1CC[C@@H]1[C@H]2CC[C@@]2(C)[C@H]1CC[C@]2(C)O		91.7
CC(C)[C@]12O[C@@H]1[C@@H]1O[C@]13[C@]1(O[C@H]1C[C@@H]1C4=C(CC[C@@]13C)C(=O)OC4)[C@H]2O		5.64
CCCC[N+]1(C)[C@H]2CC(OC(=O)[C@H](CO)c3ccccc3)C[C@H]1[C@H]1O[C@H]12 (stereo not given in full)		72.5
c1ccc2c(CN3CCNCC3)cccc2c1		110
CCCCCC[C@H]1C(=O)O[C@H](C)[C@H](NC(=O)c2cccc(NC=O)c2O)C(=O)O[C@@H](C)[C@@H]1OC(=O)CC(C)C	372 nM (active)	
CC(C)(O)C=CC(=O)[C@](C)(O)[C@H]1[C@H](O)C[C@]2(C)[C@@H]3CC=C4[C@@H](C=C(O)C(=O)C4(C)C)[C@]3(C)C(=O)C[C@@]12C	14.8 nM (active)	
